Data from PubChem BioAssay (Tox21).
Values without a mark were called inactive. Records with an inconclusive call do not appear. Entries that show only a call come without a potency. The source made the active and inactive calls. Unless noted, the call rests on the fitted dose curve; in most records, active means well fitted curve in the direction sought with a large enough effect in the repeat runs; inconclusive means weak or mixed curves; inactive means no such curve, though single readings can be large; an effect the other way counts as inactive or inconclusive.

How the values were obtained:
[1] = qHTS assay to identify small molecule agonists of H2AX (AID 1224845; active means well fitted activation curve with a large enough effect in the signal ratio in the repeat runs, not every such curve was filed as active; the % refers to the signal ratio)
Outline: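 Wild-type CHO-K1 cells plated overnight, then exposed 3 hr at 37C to compounds at 15 concentrations (0.76% DMSO). Lysed, then HTRF anti-pH2AX(S139)-cryptate/anti-H2AX-d2 detection after 24 hr at room temperature; emissions 665 and 620 nm.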

[2] = qHTS assay to identify small molecule agonists of the hypoxia (HIF-1) signaling pathway (AID 1224846; active means well fitted activation curve with a large enough effect in the signal ratio in the repeat runs, not every such curve was filed as active; the % refers to the signal ratio)
Outline: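 Reporter induction in HRE-bla ME-180 cells is taken as agonism: cells sit 5 hrs after plating, receive compounds or DMSO only, incubate 17 hrs at 37C under 5% CO2, and are loaded with CCF4-AM for beta-lactamase FRET measurement.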

[3] = qHTS assay to identify small molecule agonists of H2AX - cell viability counter screen (AID 1224847; calls by dose curve; further: nearly all actives have a fitted effect of over 30% in size; further: potency means the concentration at half of the fitted maximal effect; on activity change, negative = cytotoxicity: top concentration of the series differs between compounds)
Outline: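 Wild-type CHO-K1 cells (10% FBS medium) were plated overnight at 37C, exposed to compounds at 15 concentrations for 3 hr at 37C (0.76% DMSO final), and viability was read as CellTiter-Glo luminescence after 30 min at room temperature.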

[4] = qHTS RealTime-Glo MT Cell Viability Assay in HepG2 cells - 24 hour (AID 1224867); further: nearly all actives have a fitted effect of over 50% in size; further: potency means the concentration at half of the fitted maximal effect
Outline: (§1)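 Luminescence read-out: viable HepG2 cells reduce a prosubstrate to a NanoLuc substrate, giving a signal proportional to live cell number. Reads taken at 0, 8, 16, 24, 32 and 40 h of compound exposure at 37 C.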

[5] = qHTS RealTime-Glo MT Cell Viability Assay in HEK293 cells - 32 hour (AID 1224868); further: nearly all actives have a fitted effect of over 50% in size; further: potency means the concentration at half of the fitted maximal effect; on activity change, negative = cytotoxic: top concentration of the series differs between compounds
Outline: (§2)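 Nonlytic real-time viability readout: viable cells convert prosubstrate to NanoLuc substrate, giving luminescence proportional to live cell number. HEK293, 600 cells/well, compound added after 5 h, continuous culture at 37 C.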

[6] = A CellTox Green Cytotoxicity Assay to monitor cytotoxicity in HEK293 cells - 0 hour (AID 1224869); further: nearly all actives have a fitted effect of over 50% in size
Outline: (§3)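 Tox21 screen in HEK293: membrane-impermeant cyanine dye fluoresces on binding dead-cell DNA; compound pinned 5 h post-seeding, plates held at 37 C, signal read repeatedly through 40 h.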

[7] = qHTS RealTime-Glo MT Cell Viability Assay in HepG2 cells - 40 hour (AID 1224870); further: nearly all actives have a fitted effect of over 50% in size
Outline: (§4)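 HepG2 cells mixed with RealTime-Glo MT reagents (NanoLuc plus cell-permeant prosubstrate) were seeded at 600 cells/well, incubated 5 h at 37 C/5% CO2, then pinned with compounds in DMSO; nonlytic luminescence tracked viability during 40 h treatment.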

[8] = A CellTox Green Cytotoxicity Assay to monitor cytotoxicity in HEK293 cells - 40 hour (AID 1224871); further: nearly all actives have a fitted effect of over 45% in size
Outline: as §3

[9] = qHTS RealTime-Glo MT Cell Viability Assay in HEK293 cells - 16 hour (AID 1224872); further: nearly all actives have a fitted effect of over 50% in size; further: potency means the concentration at half of the fitted maximal effect; on activity change, negative = cytotoxicity: top concentration of the series differs between compounds
Outline: as §2

[10] = qHTS RealTime-Glo MT Cell Viability Assay in HepG2 cells - 8 hour (AID 1224873); further: nearly all actives have a fitted effect of over 55% in size
Outline: as §4

[11] = qHTS RealTime-Glo MT Cell Viability Assay in HEK293 cells - 40 hour (AID 1224874); settings: RealTime-Glo luminescence; max response: stronger effect = lower value; further: nearly all actives have a fitted effect of over 50% in size
Outline: (§5)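 HEK293 + NanoLuc + prosubstrate, 600 cells/well; 5 h, 37 C/5% CO2; compound 23 nL in DMSO by pintool; 37 C; luminescence read at 0, 8, 16, 24, 32 and 40 h time points.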

[12] = A CellTox Green Cytotoxicity Assay to monitor cytotoxicity in HEK293 cells - 24 hour (AID 1224875); further: nearly all actives have a fitted effect of over 45% in size
Outline: as §3

[13] = A CellTox Green Cytotoxicity Assay to monitor cytotoxicity in HepG2 cells - 16 hour (AID 1224876); further: nearly all actives have a fitted effect of over 45% in size; further: potency means the concentration at half of the fitted maximal effect
Outline: (§6)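 Measurements at 0, 8, 16, 24, 32 and 40 h of treatment captured CellTox Green fluorescence in HepG2 cells that had been co-plated with reagent and preincubated 5 h at 37 C/5% CO2.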

[14] = qHTS RealTime-Glo MT Cell Viability Assay in HepG2 cells - 32 hour (AID 1224877); further: nearly all actives have a fitted effect of over 55% in size; further: potency means the concentration at half of the fitted maximal effect
Outline: as §1

[15] = A CellTox Green Cytotoxicity Assay to monitor cytotoxicity in HepG2 cells - 24 hour (AID 1224878); further: nearly all actives have a fitted effect of over 45% in size; further: potency means the concentration at half of the fitted maximal effect
Outline: as §6

[16] = qHTS RealTime-Glo MT Cell Viability Assay in HEK293 cells - 0 hour (AID 1224880)
Outline: as §5

[17] = A CellTox Green Cytotoxicity Assay to monitor cytotoxicity in HEK293 cells - 32 hour (AID 1224881); further: nearly all actives have a fitted effect of over 40% in size; further: potency means the concentration at half of the fitted maximal effect
Outline: as §3

[18] = qHTS assay to identify small molecule antagonists of the estrogen related receptor (ERR) signaling pathway from Tox21 library (AID 1224848); further: nearly all actives have a fitted effect of over 50% in size; further: potency means the concentration at half of the fitted maximal effect
Outline: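 Tox21 10K compounds in DMSO tested for ERR pathway antagonism in NTP's ERR cell line; 18 h, 37 C exposure; ONE-Glo luminescence.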

[19] = qHTS assay to identify small molecule agonists of the estrogen related receptor (ERR) signaling pathway from Tox21 library (AID 1224849; calls by dose curve; further: nearly all actives have a fitted effect of over 15% in size); settings: ERR reporter cell line, ONE-Glo luciferase, 18 h; at 92.4 µM (top of the series) unless noted
Outline: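 Tox21 compounds tested for ERR agonism in an NTP reporter cell line: 18 h treatment at 37 C, then ONE-Glo luminescence.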

[20] = A CellTox Green Cytotoxicity Assay to monitor cytotoxicity in HepG2 cells - 40 hour (AID 1224879); further: nearly all actives have a fitted effect of over 40% in size; further: potency means the concentration at half of the fitted maximal effect
Outline: as §6

SMILES: Clc1cccnc1
- Potency [1]: inactive
- outcome [2]: inactive
- Potency [3]: inactive
- Potency [4]: inactive
- Potency [5]: inactive
- Potency [6]: inactive
- Potency [7]: inactive
- Potency [8]: inactive
- Potency [9]: inactive
- Potency [10]: inactive
- max response [11]: 0.202%
- Potency [12]: inactive
- Potency [13]: inactive
- Potency [14]: inactive
- Potency [15]: inactive
- Potency [16]: inactive
- Potency [17]: inactive

SMILES: CCOC(/C=C(\C)CCC=C(C)C)OCC
- Potency [1]: inactive
- outcome [2]: inactive
- Potency [3]: inactive
- Potency [18]: inactive
- activity change, positive = activation [19]: 4.73%
- Potency [4]: inactive
- Potency [6]: inactive
- Potency [7]: inactive
- Potency [8]: inactive
- Potency [9]: inactive
- Potency [10]: inactive
- max response [11]: 9.38%
- Potency [12]: inactive
- Potency [13]: inactive
- Potency [14]: inactive
- Potency [15]: inactive
- Potency [20]: inactive
- Potency [17]: inactive

SMILES: COc1cccc(CCc2ccccc2OCC(CN(C)C)OC(=O)CCC(=O)O)c1 (centres undefined)
- Potency [1]: inactive
- outcome [2]: inactive
- Potency [3]: inactive
- Potency [18]: inactive
- activity change, positive = activation [19]: -1.11% [at 42.5 µM]
- Potency [4]: inactive
- Potency [6]: inactive
- Potency [7]: inactive
- Potency [8]: inactive
- Potency [9]: inactive
- Potency [10]: inactive
- Potency [12]: inactive
- Potency [14]: inactive
- Potency [20]: 26.8 µM (active)
- Potency [16]: inactive
- Potency [17]: inactive

SMILES: Cc1cccc(Br)c1
- Potency [1]: inactive
- outcome [2]: inactive
- Potency [3]: inactive
- Potency [4]: inactive
- Potency [5]: inactive
- Potency [6]: inactive
- Potency [7]: inactive
- Potency [8]: inactive
- Potency [9]: inactive
- Potency [10]: inactive
- max response [11]: 0.0661%
- Potency [12]: inactive
- Potency [13]: inactive
- Potency [14]: inactive
- Potency [15]: inactive
- Potency [16]: inactive
- Potency [17]: inactive

SMILES: C/C=C/C(=O)C1=C(C)CCCC1(C)C
- Potency [1]: inactive
- outcome [2]: inactive
- Potency [3]: inactive
- activity change, positive = activation [19]: -5.63%
- Potency [4]: inactive
- Potency [6]: inactive
- Potency [7]: inactive
- Potency [9]: inactive
- Potency [10]: inactive
- max response [11]: 16.6%
- Potency [12]: inactive
- Potency [13]: inactive
- Potency [14]: inactive
- Potency [15]: inactive
- Potency [16]: inactive

SMILES: CS(C)(=O)=O
- Potency [1]: inactive
- outcome [2]: inactive
- Potency [3]: inactive
- Potency [18]: inactive
- Potency [4]: inactive
- Potency [5]: inactive
- Potency [7]: inactive
- Potency [9]: inactive
- max response [11]: -3.02%
- Potency [13]: inactive
- Potency [14]: inactive
- Potency [15]: inactive
- Potency [20]: inactive
- Potency [16]: inactive
- Potency [17]: 19.5 µM (active)

SMILES: COc1ccccc1OCCNCC(O)COc1cccc2[nH]c3ccccc3c12 (centres undefined)
- Potency [1]: inactive
- outcome [2]: inactive
- Potency [3]: 49.2 µM (active)
- Potency [18]: 26.6 µM (active)
- activity change, positive = activation [19]: -52.7% [at 42.5 µM]
- Potency [4]: 21.3 µM (active)
- Potency [5]: 16.9 µM (active)
- Potency [6]: inactive
- Potency [9]: 16.9 µM (active)
- Potency [12]: inactive
- Potency [13]: 23.9 µM (active)
- Potency [14]: 23.9 µM (active)
- Potency [15]: 26.8 µM (active)
- Potency [20]: 23.9 µM (active)
- Potency [16]: inactive

SMILES: NC(=O)c1ccccc1N
- Potency [1]: inactive
- outcome [2]: inactive
- Potency [3]: inactive
- Potency [18]: inactive
- activity change, positive = activation [19]: -2.02%
- Potency [4]: inactive
- Potency [6]: inactive
- Potency [8]: inactive
- Potency [9]: inactive
- Potency [10]: inactive
- Potency [12]: inactive
- Potency [13]: inactive
- Potency [14]: inactive
- Potency [15]: inactive
- Potency [20]: inactive
- Potency [16]: inactive
- Potency [17]: inactive

SMILES: CN1CN(C)CN(C)C1
- Potency [1]: inactive
- outcome [2]: inactive
- Potency [3]: inactive
- Potency [18]: inactive
- activity change, positive = activation [19]: 7.33%
- Potency [4]: inactive
- Potency [6]: inactive
- Potency [7]: inactive
- Potency [8]: inactive
- Potency [9]: inactive
- Potency [10]: inactive
- max response [11]: -12.7%
- Potency [12]: inactive
- Potency [13]: inactive
- Potency [14]: inactive
- Potency [15]: inactive
- Potency [16]: inactive
- Potency [17]: inactive

SMILES: CCc1c(C(=O)O)c(=O)cnn1-c1ccc(Cl)cc1
- Potency [1]: inactive
- outcome [2]: inactive
- Potency [3]: inactive
- Potency [18]: inactive
- activity change, positive = activation [19]: 3.84%
- Potency [4]: inactive
- Potency [6]: inactive
- Potency [7]: inactive
- Potency [8]: inactive
- Potency [9]: inactive
- max response [11]: 18.5%
- Potency [13]: inactive
- Potency [14]: inactive
- Potency [15]: inactive
- Potency [20]: inactive
- Potency [17]: inactive

SMILES: CCCCCCCCCC(=O)N(C)C
- Potency [1]: inactive
- outcome [2]: inactive
- Potency [3]: inactive
- Potency [18]: inactive
- activity change, positive = activation [19]: 3.98%
- Potency [4]: inactive
- Potency [6]: inactive
- Potency [7]: inactive
- Potency [9]: inactive
- Potency [10]: inactive
- max response [11]: -15.6%
- Potency [13]: inactive
- Potency [14]: inactive
- Potency [15]: inactive
- Potency [20]: inactive

SMILES: CC(=O)OC1CCCCC1
- Potency [1]: inactive
- outcome [2]: inactive
- Potency [3]: inactive
- Potency [18]: inactive
- activity change, positive = activation [19]: 5.62%
- Potency [4]: inactive
- Potency [5]: inactive
- Potency [6]: inactive
- Potency [8]: inactive
- Potency [9]: inactive
- Potency [10]: inactive
- Potency [12]: inactive
- Potency [13]: inactive
- Potency [14]: inactive
- Potency [15]: inactive
- Potency [20]: inactive
- Potency [16]: inactive

SMILES: CCOC(=O)CN
- Potency [1]: inactive
- outcome [2]: inactive
- Potency [3]: inactive
- Potency [4]: inactive
- Potency [5]: inactive
- Potency [6]: inactive
- Potency [7]: inactive
- Potency [8]: inactive
- Potency [9]: inactive
- Potency [10]: inactive
- max response [11]: -0.943%
- Potency [12]: inactive
- Potency [13]: inactive
- Potency [14]: inactive
- Potency [15]: inactive
- Potency [20]: inactive
- Potency [16]: inactive
- Potency [17]: inactive

SMILES: Cc1cccc(C)n1
- Potency [1]: inactive
- outcome [2]: inactive
- Potency [3]: inactive
- Potency [4]: inactive
- Potency [5]: inactive
- Potency [6]: inactive
- Potency [7]: inactive
- Potency [8]: inactive
- Potency [9]: inactive
- Potency [10]: inactive
- max response [11]: -0.971%
- Potency [12]: inactive
- Potency [13]: inactive
- Potency [14]: inactive
- Potency [15]: inactive
- Potency [20]: inactive
- Potency [16]: inactive
- Potency [17]: inactive

SMILES: CCC(=O)CC(C)CC (centres undefined)
- activation (H2AX phosphorylation) [1]: 0.83% [at 0.582 µM]
- activation [2]: 0.22% [at 0.291 µM]
- activity change, negative = cytotoxicity [3]: -3.23% [at 0.582 µM]
- activity change, negative = cytotoxicity [4]: -0.146% [at 0.29 µM]
- activity change, negative = cytotoxic [5]: 3.77% [at 0.29 µM]
- cytotoxicity [6]: 6.34% [at 0.29 µM]
- activity change, negative = cytotoxic [7]: -5.05% [at 0.29 µM]
- cytotoxicity increase [8]: 5.38% [at 0.29 µM]
- activity change, negative = cytotoxicity [9]: 5.55% [at 0.29 µM]
- viability change, negative = cytotoxic [10]: 1.82% [at 0.29 µM]
- max response [11]: 3.72%
- activity change [12]: 8.11% [at 0.29 µM, stronger effect = higher value]
- cytotoxicity increase [13]: 5.23% [at 0.29 µM]
- activity change, negative = cytotoxic [14]: -0.929% [at 0.29 µM]
- cytotoxicity [15]: 8.2% [at 0.29 µM]
- cytotoxicity increase [20]: 5.43% [at 0.29 µM]
- cytotoxicity increase [17]: 9.56% [at 0.29 µM]
